Test results as given in the supplement of paper PMC4206461.
Values without a mark were called inactive.

Test system: Pseudomonas aeruginosa PA14 dppBCDF deletion mutant
Assay: respiration area under curve with compound as sole nitrogen source, 24 h (OmniLog AUC (arbitrary units)); higher = more respiration / better utilisation as nitrogen source, active = 2000 or more; extreme values may be limits of the assay
Experimental: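 Biolog Phenotype MicroArray plates PM6-PM8: each di/tripeptide is the sole nitrogen source. Tetrazolium reduction was read in the OmniLog every 15 min for 24 h at 37°C and summarised as area under the respiration curve (arbitrary units). Values below 2000 count as no respiration. Strain is the dipeptide ABC transporter deletion mutant.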

SMILES	respiration area under curve
CSCC[C@H](NC(=O)[C@@H](N)CO)C(=O)O (plate: PM7)	88.8
C[C@H](N)C(=O)N[C@@H](C)C(=O)N[C@@H](C)C(=O)O (plate: PM8)	6480 (active)
C[C@@H](O)[C@H](N)C(=O)N[C@@H](CO)C(=O)O (plate: PM8)	0
CC(C)[C@H](N)C(=O)N[C@@H](Cc1ccc(O)cc1)C(=O)N[C@H](C(=O)O)C(C)C (plate: PM8)	5710 (active)
CC(C)[C@H](NC(=O)[C@@H](N)Cc1ccccc1)C(=O)O (plate: PM8)	3510 (active)
